Rows were chosen to be rich in hits. Some 2.3% of all compounds tested hit in one or more screens of this group.
Mcl1-Noxa inh: disrupts binding of human Mcl-1 to Noxa peptide; actives 1.5% (n = 220,000); inhibition, % at 21.7 µM; TR-FRET Mcl-1/Noxa peptide binding, 2 h; AID 1022;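 active = compounds that cut the protein-peptide binding signal by more than 50% relative to plate controls in a single-dose test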;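 also: His-tagged Mcl-1 with rhodamine Noxa BH3 peptide and terbium anti-His antibody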
Mcl1 Bid PPI: disrupts binding of human Mcl-1 to Bid peptide; actives 0.97% (n = 220,000); TR-FRET Mcl-1/Bid-Dy647 peptide binding, 1536-well; inhibition, % at 21.7 µM;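 active = compounds that cut the binding signal by more than half at the single screening dose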;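 also: His-tagged Mcl-1 with europium anti-His antibody binding Bid BH3 peptide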
Bcl-xL primary: Bcl-xL (human) inhibition; AID 2129; Q07817; GST-Bcl-xL / FITC-Bim BH3 peptide fluorescence polarization; actives 0.7% (n = 320,000); inhibition, % at 10.9 µM;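 active = inhibition above the mean of all tested compounds plus 3 SD, cutoff set per campaign, cut at about 30% in these data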;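 also: inhibitors lower millipolarization by displacing the labeled peptide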
Mcl-1 Bim block: inhibitors of Bim-Mcl-1 interaction, human | Q07820 | Bead-based flow cytometry, Bim peptide-Mcl-1 binding | inhibition, % at 10 µM | actives 0.1% (n = 190,000); in the data active = inhibition above about 40%
MCL1 BIM primary: MCL1-BIM-BH3 interaction inhibition (human). actives 0.68% (n = 320,000). GST-MCL1 / FITC-Bim-BH3 fluorescence polarization. inhibition, % at 10.9 µM. Q07820;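 active = inhibition above the mean inhibition of all tested compounds plus 3 SD, set per campaign, cut at about 40% in these data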;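 also: higher means more loss of mP so more displacement of Bim peptide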
GLD-1 TGE inh: GLD-1-TGE RNA interaction inhibition (C. elegans); Q17339; purified GLD-1 + fluorescein TGE RNA, fluorescence polarization; inhibition, % at 5.96 µM; actives 0.44% (n = 320,000);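 active = percent inhibition above a per-plate cutoff, the plate mean of test compounds plus 3 SD, cut at about 30% in these data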
Target sequence (Q17339 whole entry, looked up): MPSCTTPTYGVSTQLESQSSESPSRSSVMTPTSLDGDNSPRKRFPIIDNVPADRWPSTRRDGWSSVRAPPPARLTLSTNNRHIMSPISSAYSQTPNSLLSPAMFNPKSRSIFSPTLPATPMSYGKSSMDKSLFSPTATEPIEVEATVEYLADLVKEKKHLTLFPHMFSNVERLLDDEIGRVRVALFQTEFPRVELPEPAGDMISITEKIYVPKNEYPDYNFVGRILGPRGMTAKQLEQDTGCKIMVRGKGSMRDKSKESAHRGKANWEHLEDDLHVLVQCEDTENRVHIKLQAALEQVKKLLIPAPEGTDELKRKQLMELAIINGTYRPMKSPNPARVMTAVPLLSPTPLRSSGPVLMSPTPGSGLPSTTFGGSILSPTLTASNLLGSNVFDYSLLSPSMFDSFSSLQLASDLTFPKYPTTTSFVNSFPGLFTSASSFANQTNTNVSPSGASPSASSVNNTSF
Hits are given with their value; 0 = inactive; - = not tested or not shown.

SMILES	Mcl1-Noxa inh	Mcl1 Bid PPI	Bcl-xL primary	Mcl-1 Bim block	MCL1 BIM primary	GLD-1 TGE inh
COc1ccc(NC(=O)c2ccccc2NS(C)(=O)=O)cc1OC	0	51	0	0	0	0
COCC(=O)NCCc1ccc(S(N)(=O)=O)cc1	0	0	0	0	0	0
Nc1ccc2nc(-c3ccc(Cl)cc3)[nH]c2c1	85	0	0	0	0	0
CCN(CC)c1ccc(NC(=O)CN2CCN(CC(=O)Nc3ccccc3OC)CC2)cc1	-	-	0	-	0	0
O=C(O)CCCN1C(=O)/C(=C/c2cn(-c3ccccc3)nc2-c2cccs2)SC1=S	87	78	-	0	-	-
CCOc1ccc(N2C(=O)/C(=C\c3ccc(OC)c(O)c3)S(=O)(=O)C2c2cccc([N+](=O)[O-])c2)cc1 (centres undefined)	0	0	0	0	0	0
Cc1cccc(C(=O)Nc2ccnc(-c3ccncc3)n2)c1	0	0	0	0	0	0
COc1ccccc1-n1c(SCc2cc(=O)oc3cc(O)ccc23)nc2ccccc2c1=O	67	0	0	0	0	0
Cc1cc2cc(CNC(=O)c3cc4ccccc4o3)ccc2n1C	0	0	31	0	0	39
C#CCn1c(=NC(=O)c2ccc(Br)s2)sc2cc(NC(C)=O)ccc21	0	58.4	0	0	0	0
CCOC(=O)CSC(=S)NC(=O)c1ccc(OC)cc1	56	0	0	0	0	0
CCN(CC)S(=O)(=O)c1cccc(NC(=O)c2ccc(SC)cc2OC)c1	0	0	0	0	0	0
CC(CCc1ccccc1)N1CCN(Cc2ccccc2)CC1 (centres undefined)	0	0	0	0	0	0
O=C(COC(=O)c1cc[n+]([O-])cc1)Nc1ccccc1Cl	0	87.5	0	0	0	0
O=C(NCC1CCCN1S(=O)(=O)c1cccs1)c1c(F)cccc1F (centres undefined)	-	-	0	-	0	0
CC(C)(C)C(C(=O)O)N1CCS(=O)(=O)CC1 (centres undefined)	0	0	0	0	0	0
Cc1nc2ccc(NC(=O)NC(=O)c3c(Cl)cccc3Cl)cc2o1	0	0	43.1	-	0	0
CS(=O)(=O)c1ccc(N2CCN(c3ccccn3)CC2)c([N+](=O)[O-])c1	-	-	0	-	0	0
O=C(CN1CCN(C(=O)c2c(F)cccc2F)CC1)Nc1ccccc1C(F)(F)F	-	-	0	-	0	0
O=C(NC1CC1)c1cccc2c1C(=O)c1ccc(N3CCC(Cc4ccccc4)CC3)cc1S2(=O)=O	-	-	-	-	-	44.6
CCC(=O)Nc1ccc(/C(C)=N\NC(=O)c2ccc(C)s2)cc1	0	0	0	0	0	0
Nc1ccc(S(=O)C(F)(F)F)cc1 (centres undefined)	0	0	0	0	0	0
COc1ccc(-c2ncc3ccccn23)cc1OC	0	51	0	0	0	0
COc1ccc(S(=O)(=O)Nc2ccc(O)c3ccccc23)cc1	65.7	0	0	0	0	0
Cc1ccc(C(c2c(O)nc3n(c2=O)CCS3)c2c(O)nc3n(c2=O)CCS3)cc1	0	0	0	0	0	0
SMILES	Mcl1-Noxa inh	Mcl1 Bid PPI	Bcl-xL primary	Mcl-1 Bim block	MCL1 BIM primary	GLD-1 TGE inh
CN1CCc2c(sc(NC(=O)c3ccc(S(=O)(=O)N4CCc5ccccc54)cc3)c2C(N)=O)C1	52	0	0	-	0	0
Nc1ccc(C(=O)Nc2nc3ccccc3s2)cc1	0	0	0	0	0	0
O=C1CN(C(=O)CCN2CCOCC2)C(c2ccccc2)c2cc(Br)ccc2N1 (centres undefined)	0	0	0	44	0	0
COc1cc(/C=C(\C#N)c2nc3ccccc3s2)ccc1OCC(=O)Nc1ccccc1	0	78.3	0	0	0	0
COc1ccc(N2C(=O)[C@H]3[C@@H](C2=O)C2c4ccccc4C=NN2[C@H]3C(=O)C(C)(C)C)cc1 (some centres undefined)	0	0	0	-	0	0
CCN1/C(=C/c2ccc3cc(C)ccc3[n+]2CC)Sc2ccccc21	0	0	0	0	0	57.4
CC(Cc1cccs1)NC(=O)Nc1ccc(Cl)c(Cl)c1 (centres undefined)	0	0	0	0	0	0
CN(Cc1c(O)ccc2c1oc(=O)c1ccccc12)C1CCCCC1	0	65	0	0	0	0
CCCCn1c(=O)nc2n(-c3ccccc3)c3ccccc3cc-2c1=O	0	63.5	0	0	0	0
COc1cc(SC)ccc1C(=O)Nc1cccc(S(=O)(=O)NC2=NCCCCC2)c1	-	-	0	-	0	165
Cc1c(Cl)cnc(NC(=O)COC(=O)c2ccc3ncsc3c2)c1Cl	58.4	66.0	0	0	0	0
Cc1nc(COC(=O)c2cc(O)c3ccccc3c2O)cs1	104	94	-	0	-	-
CC(=O)N1CCc2c(sc(NC(=O)C3CCCCC3)c2C(N)=O)C1	-	-	0	-	0	57
Cn1c(C2CCCCC2)nc2c1c(=O)[nH]c(=O)n2Cc1ccccc1	0	0	0	0	0	0
COC(=O)c1ccc(/C=N/NC(=O)c2ccccc2Cl)cc1	0	0	0	0	0	0
COc1ccc(N2CC(C(=O)N(C)CC(=O)Nc3ccc(Cl)c(C(F)(F)F)c3)CC2=O)c(OC)c1 (centres undefined)	-	-	0	-	0	0
CCOc1cc(/C=C(/C#N)c2ccc(F)cc2)ccc1OCc1ccc(C(=O)O)o1	0	0	0	0	0	0
CCN1CCN(c2ccc(N3CCN(S(=O)(=O)c4cc([N+](=O)[O-])ccc4C)CC3)nn2)CC1	-	-	0	-	0	0
COc1ccccc1-n1c(SCC(=O)N2CCOCC2)nc2ccccc2c1=O	-	-	0	-	0	0
Cc1cc(=O)cc(C)n1-c1ccc(Br)cc1	0	0	0	0	0	87.9
Cn1c2c(c(=O)n(C)c1=O)C1c3cc(Cl)ccc3OCC1CO2 (centres undefined)	0	96	0	0	0	0
Cc1ccc(-c2nc3c(c(=O)[nH]c(=O)n3Cc3ccccc3)n2C)o1	97.0	0	-	0	-	-
Cc1ccc(NC(=S)Nc2cccc(-c3n[nH]c(=S)o3)c2)cc1	58.6	0	0	-	0	0
O=C(CC1Nc2cccc3cccc(c23)NC1=O)Nc1ccccc1 (centres undefined)	54.0	0	0	0	0	0
Cc1ccc(C)c(C(=O)COC(=O)CCCC(=O)Nc2cc(C(F)(F)F)ccc2Cl)c1	0	94	0	0	0	0
NC(=O)c1ccsc1NC(=O)c1ccc2c(c1)CCCC2	0	0	0	0	0	0
CC1=C(C#N)C(=O)N(C2CCS(=O)(=O)C2)C(=O)/C1=C\c1ccco1 (centres undefined)	110	60	49	-	105	0
